Consider eight compounds from PubChem BioAssay (NCI).

Each structure is given as a SMILES string. Compounds without any hit were thinned out: in the full panel of roughly 83,000, 20% have a hit.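 Growth was measured after 48 h exposure to one concentration of compound in 96-well plates. Values under 10 count as active.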 Unmarked numbers belong to inactive results. The source made the active and inactive calls.

What all share (assay): NCI-60 one-dose screen, 48 h (100 = growth as untreated, 0 = no growth, -100 = all killed)
Common to all, as to conditions: 10 µM unless noted

Assay [1] concerns NCI-H23 lung.
Assay [2] relates to NCI-H226 lung.
The subject of assay [3] is NCI-H322M lung.
The subject of assay [4] is NCI-H460 lung.
Assay [5] concerns NCI-H522 lung.
Assay [6] relates to A549/ATCC NSCLC.
Assay [7] relates to 786-0 renal.
The subject of assay [8] is COLO 205 colon.
Assay [9] relates to DU-145 prostate.
Assay [10] relates to K-562 leukemia.
The subject of assay [11] is MALME-3M melanoma.
The subject of assay [12] is MDA-MB-231 breast.
Assay [13] relates to RXF 393 renal.
In assay [14] the test system is SF-268 CNS.
Assay [15] deals with SF-295 CNS.
The test system of assay [16] is SF-539 CNS.
For assay [17], the system named is UACC-257 melanoma.
Assay [18] has as its system M14 melanoma.

As to `Cc1c(C(N)=O)sc2ncn(CC(=O)NN=C3CCCCC3)c(=O)c12`, the growth in assay [1] was 111%; in assay [2] it was 96.7%; in assay [3], 116%; in assay [4] it was 115%; in assay [5] it was 83.8%; in assay [6], 111%. Moreover, the growth in assay [7] was 105%; in assay [8], 129%; in assay [9], 111%; in assay [10] it was 103%; in assay [11], 136%; in assay [12], 103%. Also, the growth in [13] was 83.5%; in assay [14], 108%; in assay [15], 98.6%; in [16] it was 105%; in [17] it was 165%; in assay [18], 105%.

With `c1ccc(CCn2cccc2)nc1`, the growth in [1] was 106%; in assay [2], 107%; in assay [3], 122%; in assay [4], 123%; in assay [5] it was 106%; in assay [6], 109%. Moreover, the growth is 103% in [7]; 94.8% in assay [8]; 104% in [9]; 98.6% in assay [10]; 114% in assay [11]; 94.9% in [12]. In addition, the growth was 116% in assay [13]; 96.5% in assay [14]; 114% in assay [15]; 106% in assay [16]; 108% in [17]; 106% in [18].

Consider `C[C@@H]1CC2C3CCC4=CC(=O)C=C[C@]4(C)[C@@]3(Cl)[C@@H](O)C[C@]2(C)[C@@]1(OC(=O)c1ccco1)C(=O)CCl` (some centres undefined), for which the growth in assay [1] was 66.5%; in assay [2] it was 62.8%; in [3], 74.3%; in assay [4], 62.1%; in [5], 73.9%; in assay [6], 33.6%. In addition, the growth in assay [7] was 80.5%; in assay [8], 111%; in [9], 79%; in [10] it was 56.7%; in assay [11], 87.7%; in assay [12], 72.2%. Further, the growth in assay [13] is 77.7%; in [14] it was 53.7%; in assay [15], 64.4%; in assay [16], 53%; in [17], 96.4%; in assay [18], 82%.

With `CCN(CC)CCNC(=O)n1cc(-c2ccncc2)c(-c2ccc(Cl)c(OC)c2)n1`, the growth in [1] is 98%; in assay [2], 61.5%; in assay [3], 118%; in assay [4], 104%; in assay [5], 81.9%; in assay [6], 77.5%. In addition, the growth in assay [7] was 72%; in assay [8] it was 70.1%; in [9], 97.8%; in assay [10], 85.9%; in [11], 114%; in assay [12], 79.5%. Moreover, the growth is 85.3% in assay [13]; 67.9% in assay [14]; 97.7% in assay [15]; 75% in [16]; 93.1% in [17]; 78.6% in assay [18].

As to `C#CCNc1nc(NCCNC(=O)CCl)nc(N(C)CCCCc2ccccc2)n1`, the growth was 84.7% in [1]; 71% in assay [2]; 96.4% in assay [3]; 107% in assay [4]; 25.4% in [5]; 119% in assay [6]. Besides, the growth was 97.5% in assay [7]; 91.2% in assay [8]; 101% in assay [9]; 95.1% in assay [10]; 60.3% in [11]; 90.7% in assay [12]. In addition, the growth in [13] was 93.5%; in assay [14], 94%; in assay [15] it was 99.4%; in [16], 106%; in assay [17] it was 113%; in [18], 78.5%.

Turning to `CCN1C(=O)N(CC)C2C1N=C(SC)N2/N=C/C=C/c1ccccc1OC` (centres undefined), the growth was 21.9% in assay [1]; 34.8% in assay [2]; 31.7% in assay [3]; 6.18% (active) in assay [4]; -32.8% (active) in assay [5]; 17.7% in assay [6]. Further, the growth in assay [7] was 14.5%; in assay [8], -48.9% (active); in assay [9], 5.61% (active); in [10] it was 6.68% (active); in assay [11], 31.9%; in assay [12], 21.2%. Further, the growth in assay [13] is 11%; in assay [14] it was 23.5%; in [15], 10.6%; in assay [16] it was -4.87% (active); in assay [17], 55.3%; in assay [18] it was 4.55% (active).

Consider `CC1CCCN(CCCCOc2ccc(-c3ccc(C#N)cc3)cc2)C1` (centres undefined), for which the growth in assay [1] was 82.6%; in assay [2], 93.4%; in assay [3], 99.9%; in assay [4], 99.1%; in assay [5], 59.6%; in [6], 60.2%. Further, the growth in assay [7] was 90.1%; in assay [8] it was 75.1%; in assay [9], 101%; in [10], 62%; in assay [11], 120%; in assay [12] it was 84.6%. Further, the growth is 94.6% in assay [13]; 92.5% in [14]; 94.6% in assay [15]; 98.4% in assay [16]; 66.6% in [17]; 83.2% in assay [18].

For the compound `CC(C)c1ccc(-c2cnc3nonc3n2)cc1`, the growth in [1] is 56.2%; in assay [2], 77.5%; in assay [3] it was 65.8%; in assay [4], 70.5%; in [5], 20%; in assay [6], 53.2%. The growth in [7] is 10.6%; in [8] it was 38.1%; in assay [9] it was 30.9%; in assay [10] it was 6.39% (active); in assay [11], 61.2%; in [12], 38.5%. Also, the growth in assay [13] was 37.7%; in [14], 62.4%; in assay [15], 48.9%; in [16], 14.5%; in assay [17], 52%; in [18] it was 7.59% (active).
